Source: PubChem (National Center for Advancing Translational Sciences (NCATS))
Shown are actives, neighbours in structure and some others; about 10% of the full set was active somewhere.
SARS PLP yeast: qHTS of Yeast-based Assay for SARS-CoV PLP | S. cerevisiae expressing SARS-CoV PLpro, growth rescue | Potency, µM (series often up to 32.9 µM), for inactives: at the highest dose activity, positive = growth rescue, actives largely listed as activators | 0.19% of 330,000 active | AID 485353, 2010; calls by dose curve; note: 0% is about no effect; nearly all actives have a fitted effect of over 55% in size
Pf growth 48h: Primary qHTS for delayed death inhibitors of the malarial parasite plastid, 48 hour incubation | AID 504832, 2011 | 5.9% of 310,000 active | P. falciparum luciferase growth in erythrocytes, 48 h | Potency, µM (doses to about 28.7 µM), for the others: at the top dose activity change, negative = inhibition, hits mostly inhibitors; note: % is set by controls: 0 for no effect and ±100 for the full control effect
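Growth was read as firefly luciferase luminescence after a 48 h, 37 C, 5% CO2 exposure of compounds to reporter-bearing P. falciparum cultures (0.1% parasitemia, 2% hematocrit final) in Albumax-supplemented RPMI 1640.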
NS1 inh: qHTS Assay for Inhibitors of Influenza NS1 Protein Function | Potency, µM (highest dose often 46.1 µM), inactives show at the highest dose activity, positive = more growth | 0.4% of 270,000 active; calls by dose curve; note: actives are rising curves; nearly all actives have a fitted effect of over 50% in size
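OD600 was taken as the measure of yeast growth restored by compound in an NS1-expressing S. cerevisiae strain. Cells had been washed out of glucose medium and diluted 1:100 into galactose -URA medium, pH 6.0.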
Pf growth 96h: Primary qHTS for delayed death inhibitors of the malarial parasite plastid, 96 hour incubation; P. falciparum luciferase reporter growth, 96 h; Potency, µM (titrated, usually from 28.7 µM), for the others: at the highest dose activity change, negative = inhibition, most hits filed as inhibitors; 6.9% of 320,000 active; note: % is set by controls: 0 for no effect and ±100 for the full control effect
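Cell-based qHTS: luciferase-tagged P. falciparum in erythrocytes (2% hematocrit, 0.05% parasitemia final) incubated with compounds for 96 hours, 37 C, 5% CO2; luciferase detection reagent then added and luminescence measured.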
Starred values were filed as active, the others as inactive; ? = inconclusive; nt = no result given; [ ] = remark or other dose. Unless noted, calls come from the whole dose curve; as a rule, active = well fitted inhibition curve with a large enough effect; inconclusive = small, poorly fitted or top-dose-only effect, or another doubt; inactive = no such curve, though single readings can be large or run the other way. Potency is the fitted concentration of half-maximal effect.

SMILES	SARS PLP yeast	Pf growth 48h	NS1 inh	Pf growth 96h
CCc1ccc2[nH]c3nc(SCCN4CCOCC4)nnc3c2c1	12.0%	-27.3%	-3.1%	9.28µM*
C/C=C(\C)C(=O)OC1CC(C)(C)C[C@H]2C3=CC[C@@H]4[C@@]5(C)CCC(O[C@@H]6O[C@@H](C(=O)O)[C@@H](O)C(O[C@@H]7OC[C@H](O)[C@@H](O)[C@@H]7O[C@@H]7OC(CO)C(O)[C@@H](O)[C@@H]7O)C6O[C@@H]6OC(CO)C(O)C(O)C6O)[C@@](C)(CO)[C@@H]5CC[C@]4(C)[C@]3(C)CC(O)[C@@]12CO (stereo partly specified)	-9.9%	nt	nt	nt
Cc1nc2nc(NC(=O)c3ccco3)[nH]n2c(=O)c1C	12.2%	17.3%	-2.4%	?
O=C(COC(=O)c1ccccc1F)Nc1cccnc1Cl	-4.3%	0.2%	-6.7%	0.0%
COc1ccc(/C=C/C(=O)C2CC2)cc1COc1cccc(C)c1C	-1.5%	?	3.8%	?
Cc1cccc(OCC(=O)NCC(=O)N/N=C/c2ccc(O)cc2O)c1	6.5%	10.4µM*	-3.2%	?
Cc1ccc(C)c2[nH]c(=O)c(CN(CCN3CCCC3)C(=O)Nc3ccc(F)cc3)cc12	-0.4%	4.15µM*	6.5%	?
CCOC(=O)c1c(/N=C/N(C)C)sc(/C=N/Nc2ccccc2)c1-c1ccc(Cl)cc1	1.2%	13.1µM*	15.8%	3.29µM*
CCc1cc(=O)oc2c3c(cc(OCC(=O)NCCCCCC(=O)O)c12)OC(C)(C)CC3	-2.2%	?	3.2%	?
COCCNC(=O)c1cc(-c2ccccc2C)nn1CC1CC(c2cccnc2)=NO1 (stereo unspecified)	-30.2%	nt	nt	nt
Cc1ccc(-c2nn(-c3ccccc3)cc2/C=C(\C#N)C(=O)NCc2ccccc2)cc1	4.9%	14.1%	12.4%	44.4%
Cc1nn(Cc2ccccc2)c(C)c1C(=O)O	0.3%	-3.5%	-0.5%	-9.6%
CC(C)CCN(C(=O)CCSc1ccc(F)cc1)c1c(N)n(Cc2ccccc2)c(=O)[nH]c1=O	-7.1%	9.28µM*	nt	?
O=C(NNc1c2ccccc2nc2ccccc12)c1ccccc1O	3.6%	?	-7.5%	10.4µM*
CN(C)Cc1c(O)ccc2oc(Cc3ccccc3)cc12	2.7%	0.415µM*	-10.8%	15.2%
CC(C)N1CCC(=NNC(=O)c2ccccc2[N+](=O)[O-])CC1	-1.4%	11.4%	-4.2%	-8.5%
O=C(O)c1ccccc1C(=O)N1CCc2c([nH]c3ccccc23)C1C(F)(F)F (stereo unspecified)	0.9%	-7.1%	4.2%	-10.8%
O=C(CNC(=S)N(Cc1ccccc1)Cc1cccnc1)NC1CCCCC1	3.6%	?	-3.0%	9.28µM*
NC(=O)c1cc(S(=O)(=O)NCc2ccccc2)cs1	-1.0%	16.3%	-9.5%	53.1%
COc1ccc(CNC(=O)CN(Cc2ccccc2F)C(=O)c2csnn2)cc1	-0.8%	-1.9%	-3.0%	-17.8%
COc1ccc(C(=O)NCc2ccccc2OC)cc1	-0.3%	?	3.9%	5.22µM*
CN(C)CCCN(C(=O)c1ccc(N2C(=O)CCC2=O)cc1)c1nc2c(F)cccc2s1	-2.8%	9.3%	nt	-4.8%
C#CCOCCOCCOCCNc1nc(N2CCN(C(=O)[C@H]([C@@H](C)CC)n3cc(CCCN=C(N)N)nn3)CC2)nc(N2CCN(C(=O)[C@H](Cc3ccc(O)cc3)n3cc(CCO)nn3)CC2)n1	2.1%	-4.8%	-35.9%	?
CCCOc1ccc(C(=O)Nc2ccc(S(=O)(=O)Nc3cc(C)nc(C)n3)cc2)cc1	-0.6%	5.8%	-5.7%	?
COc1cccc(N2CCN(c3ncnc4c3cnn4-c3ccc(C)cc3C)CC2)c1	8.4%	nt	19.6%	5.86µM*
SMILES	SARS PLP yeast	Pf growth 48h	NS1 inh	Pf growth 96h
COC(=O)c1ccc(C(=O)OC)c(NC(=O)CN2CCN(c3ccccc3OC)CC2)c1	5.4%	13.1µM*	-25.3%	-19.1%
CCN(CC(=O)Nc1c(C(=O)OC)[nH]c2ccccc12)c1ccc2c(c1)OCO2	-6.5%	10.4µM*	17.0%	?
Cn1c(NN=O)nc2ccccc21	0.0%	11.7µM*	7.2%	?
COc1ccc(CNc2nc(SCc3cc(=O)n4cc(Cl)ccc4n3)nc3ccccc23)cc1	24.4%	38.0%	5.9%	19.3%
O=C(NC1CCN(C(=S)Nc2ccc(F)cc2)CC1)c1ccco1	10.0%	-3.9%	16.7%	9.8%
CC(=O)N1CCN(c2ccc(S(=O)(=O)N3CCCCC3)cc2[N+](=O)[O-])CC1	9.4%	nt	nt	nt
N#CC1(NC(=O)CSc2nnc(Nc3ccccc3F)s2)CCCC1	-5.2%	?	nt	11.7µM*
CCOc1ccc(S(=O)(=O)N2CCC(C(=O)N3CCc4ccccc4C3)CC2)cc1	-8.0%	?	-19.0%	2.94µM*
COc1cc(NS(=O)(=O)c2ccc(NC(=S)NC(=O)COc3ccccc3OC)cc2)nc(OC)n1	0.7%	49.9%	?	-20.3%
CC1Cc2cc(/C(O)=C3/C(=O)C(=O)N(CCN4CCOCC4)C3c3ccc([N+](=O)[O-])cc3)ccc2O1 (stereo unspecified)	-3.7%	24.0%	-1.7%	9.28µM*
COc1cccc2cc(C(=O)Nc3ccc(S(=O)(=O)NCC4CCCO4)cc3)c(=O)oc12 (stereo unspecified)	1.4%	2.08µM*	-0.5%	59.6%
COc1ccccc1C(=O)NCC(c1ccco1)N1CCc2ccccc21 (stereo unspecified)	-0.3%	10.4µM*	nt	5.22µM*
COCCNC(=O)C1CC(c2ccccc2C(F)(F)F)=NO1 (stereo unspecified)	0.9%	?	nt	71.1%
COc1cc(OC)c(S(=O)(=O)Nc2ccccc2N2CCCCC2)cc1NC(C)=O	2.6%	9.28µM*	-2.9%	9.28µM*
CCOC(=O)c1c(NC(=O)c2ccn(CC)n2)sc2c1CCCC2	0.7%	10.4µM*	-55.4%	nt
COc1ccccc1N1CCN(C2CCN(S(=O)(=O)c3ccc4ccccc4c3)CC2)CC1	3.3%	13.1µM*	-5.6%	?
Cc1cc(NC(=O)CSc2nc3ccccc3[nH]2)n(-c2ccccc2)n1	0.8%	1.85µM*	1.6%	4.65µM*
FC(F)(F)c1ccc(CN2C[C@@H]3C(c4ccccc4)C4(c5cccnc5)CC3(C4)[C@H]2c2ccccc2)cc1 (stereo partly specified)	-6.9%	2.33µM*	0.9%	3.29µM*
CC(C)(C)c1ccc(S(=O)(=O)/N=C2\C=C(NS(=O)(=O)c3ccccc3)C(=O)c3ccccc32)cc1	-9.2%	-8.5%	10.0%	3.4%
CCCS(=O)(=O)N1CCC(C(=O)Oc2ccc(OC)cc2)CC1	-0.3%	?	28.6%	?
Cc1c(/C=N/n2cnnc2)c2ccccc2n1CCOc1ccccc1	-0.9%	13.1µM*	nt	?
CCC1CCCCN1C(=O)CSc1nnc(N)s1 (stereo unspecified)	-0.3%	nt	nt	nt
COc1ccccc1CCC(=O)Nc1cccc(S(=O)(=O)N2CCCCCC2)c1	-4.4%	?	nt	-29.1%
O=C(O)c1ccc(NC(=S)NC(=O)c2cncc(Br)c2)cc1	11.6%	-11.4%	8.7%	-0.3%
COc1ccc(NC(=S)N2CCC(c3ccccc3)C2)cc1 (stereo unspecified)	-4.6%	-0.1%[0.00184 µM]	-11.6%	9.5%
O=C(CN1CCOCC1)NCCc1ccccc1	-6.6%	8.4%	2.6%	10.4µM*
